About 83,000 compounds went through this panel and 20% of them were active in at least one assay; those are over-represented in the sample as a whole.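 Negative percent growth values reflect cell death: -40 means 40% of the cells present at the start died, and -100 means all died.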 Unmarked numbers belong to inactive results. Active and inactive are the calls of the source. The calls were made as follows: active = growth percent below 10; inactive = the rest.
Key:
Test in all cases: NCI-60 one-dose screen, 48 h (100 = growth as untreated, 0 = no growth, -100 = all killed)
Conditions in all cases: 10 µM unless noted
[1] = system: NCI-H23 lung
[2] = system: NCI-H226 lung
[3] = system: NCI-H322M lung
[4] = system: HOP-62 NSCLC
[5] = system: NCI-H460 lung
[6] = system: HOP-92 NSCLC
[7] = system: NCI-H522 lung
[8] = system: A549/ATCC NSCLC
[9] = system: 786-0 renal
[10] = system: COLO 205 colon

Row | Compound | growth [1] | growth [2] | growth [3] | growth [4] | growth [5] | growth [6] | growth [7] | growth [8] | growth [9] | growth [10]
1 | C=C1C(=O)O[C@H]2[C@H]1CC/C(COC(=O)C(C)c1ccc(CC(C)C)cc1)=C\CC[C@@]1(C)O[C@@H]21 (stereo not given in full) | 25.8% | 83.6% | 97.9% | 84.7% | 37.9% | -26.8% (active) | -63.8% (active) | 75.1% | -93.4% (active) | -10.1% (active)
2 | CCCSc1nc2ccc(C)cc2cc1/C=[N+](\[O-])c1ccccc1 | 42.1% | 70.8% | 90.9% | 25.5% | 96.7% | 19.2% | 72.8% | 95.4% | 34.6% | 101%
3 | O=C(Nc1c2ccccc2nc2ccccc12)c1ccccc1CN1C(=O)c2ccccc2C1=O | 28.6% | 40.2% | 21% | 37.4% | 3.79% (active) | 38.5% | 23.7% | 18.8% | 38.9% | 9.84% (active)
4 | Cc1ccc2sc3c(NCCN)nc4ccccc4c3c(=O)c2c1 | 81.1% | 93.2% | 81.5% | 80.6% | -17.1% (active) | 50.7% | 85% | 73.3% | 87.7% | -21.7% (active)
5 | COc1ccc2c(c1)C(C)Cc1c(ncnc1-n1c(C)nc3ccccc31)N2C (stereo not given) | 30.2% | 63.7% | 39.5% | 33.6% | 7.77% (active) | -4.69% (active) | 20.9% | 35.2% | 29.2% | -11.3% (active)
6 | CN1CCN(c2ccc(-c3ccc4ncc(C#N)c(Nc5ccc(F)c(Cl)c5)c4c3)cc2)CC1 | 77.4% | 86.8% | 19.7% | 65.9% | 27% | 63.5% | 33.3% | 45.6% | 45.4% | 47.5%
7 | COc1ccc2c(c1OC)C(=O)O[C@H]2[C@H]1c2c(cc3c(c2OC)OCO3)CCN1C | 92.5% | 99.6% | 104% | 98.1% | 105% | 97% | 92% | 101% | 99.5% | 104%
8 | C[C@]12CC[C@@H]3c4cc(OC(F)F)c(OS(N)(=O)=O)cc4CC[C@H]3[C@@H]1CC[C@@H]2OS(N)(=O)=O | 36.2% | 93.2% | 65.7% | 44.4% | 15.1% | 57.3% | 45.7% | 43.5% | 67.5% | 116%
9 | Nc1cc2c(cc1Br)-c1cc(Cl)ccc1C2=O | 97.1% | 81.1% | 102% | 99.1% | 100% | 87.6% | 96.1% | 96.7% | 98.6% | 87.3%
10 | COc1cc(C(=O)/C=C/c2sc(Cl)nc2Cl)cc(OC)c1OC | 33.9% | 80.5% | 85.4% | 85% | 83.9% | 51.4% | 33.6% | 90.6% | 79.2% | -19.7% (active)
11 | Cc1nc(/N=C(\N)NC(=O)Nc2ccccc2Cl)sc1C | 42.6% | 68% | 51% | 45% | 12.1% | 64.6% | 18.6% | 47.8% | 57.1% | 12.2%
12 | COc1cc(/C=C/c2c(C(C)=O)c(C)nc3ccccc23)cc(OC)c1OC | 52.8% | 52.4% | 51.3% | 42.4% | 15% | 47.8% | 24.6% | 53.4% | 42.4% | 19%
13 | Cc1ccc(S(=O)(=O)N/N=C/C2(c3ccccc3)CC2)cc1 | 101% | 113% | 111% | 99% | 95.1% | 90.5% | 105% | 82% | 112% | 116%
14 | COc1cc(C(=O)c2cc(C)c3[nH]c4ccc(O)cc4c3c2C)cc(OC)c1OC | 31.4% | 53% | 33.7% | 40.1% | 8.93% (active) | 32.2% | 33.7% | 22.7% | 13.8% | 7.01% (active)
15 | CCOC(=O)Cn1c(=O)c2c(c3ccccc3n2C)n2nnc(-c3ccccc3)c12 | 102% | 128% | 115% | 95.5% | 102% | -15.2% (active) | 92.6% | 106% | 104% | 114%
16 | COc1cc(C(=O)/C=C/c2ccc(OCCCCCC[P+](c3ccccc3)(c3ccccc3)c3ccccc3)cc2)cc(OC)c1OC | -63% (active) | -29.2% (active) | -23.1% (active) | -62.2% (active) | -73.6% (active) | -26.2% (active) | -70.4% (active) | -1.89% (active) | -92.4% (active) | -95.3% (active)
17 | COc1ccc2sc3c(NCCCN(C)C)nc4ccccc4c3c(=O)c2c1 | 56.7% | 82.4% | 80.3% | 74.7% | -69.5% (active) | 20% | 79.4% | 73.9% | 68.5% | -1.26% (active)
18 | CCc1ccccc1-n1c(N)c(C#N)c(-c2ccc(Cl)cc2)c(C#N)c1=O | 107% | 110% | 140% | 101% | 111% | 80% | 94.2% | 117% | 112% | 126%
19 | CCN1C(=O)N(CC)C2Nn3c(s/c(=C\c4ccc([N+](=O)[O-])cc4)c3=O)=NC21 (stereo not given) | 69.3% | 80.1% | 89.7% | 96.2% | 98.3% | 84.1% | 9.71% (active) | 82.4% | 85.1% | 35.5%
20 | COc1cc2oc(-c3ccc(O)cc3)cc(=O)c2c(O)c1-c1c(OC)cc(O)c2c(=O)cc(-c3ccc(O)cc3)oc12 | 31.9% | 70.8% | 28.8% | 27% | 11.8% | 62.3% | 45.8% | 69.8% | 48.8% | 67.5%
21 | CCOC(=O)c1nc(Nc2ccc(C(C)=O)cc2)sc1C | 94.1% | 98.8% | 96.2% | 105% | 105% | 108% | 87.2% | 94.3% | 96.5% | 106%
22 | CSc1nc2ccc(C)cc2cc1/C=N/O | 99.4% | 76.7% | 94.3% | 82.8% | 91.1% | 72.2% | 75.7% | 71.8% | 89.9% | 102%
23 | Cc1ccc(-c2nc(N3CCN(C(=O)c4ccc(OC(F)(F)F)cc4)CC3)c3ccccc3n2)cc1 | 94.9% | 83.6% | 93% | 99.3% | 92.8% | 103% | 82% | 71.6% | 81.7% | 91.1%
24 | O=C(/C=C/c1sc(Cl)nc1Cl)c1ccccc1 | 95.2% | 99.7% | 95% | 101% | 102% | 94.3% | 93% | 99.9% | 97% | 87.4%
25 | COC1=C(C)C(=O)c2c(c(CCCl)c3n2CCC3O)C1=O (stereo not given) | -16.8% (active) | -30.8% (active) | -4.2% (active) | -11.2% (active) | 4.7% (active) | 103% | -46.1% (active) | 4.42% (active) | -21% (active) | -59.2% (active)
26 | COc1ccc2sc3c(NCCO)nc4ccccc4c3c(=O)c2c1 | 96.7% | 98.6% | 97.6% | 96.2% | 107% | 96% | 82.1% | 98.1% | 103% | 111%
27 | Cc1ccc2sc3c(NCCCN)nc4ccccc4c3c(=O)c2c1 | 79.9% | 93.5% | 69.2% | 69.1% | -54.2% (active) | 44.8% | 59.4% | 43.5% | 76.7% | -42.9% (active)
